Screening results (PubChem BioAssay)
Cardio protect = modulators protecting cardiomyocytes from myocardial damage; H9c2 cardiomyocytes, H2O2 injury protection, ATPLite, 2 h; protection from H2O2 cell death, % at 20 µM; 360,000 tested, 0.63% active;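 active = compounds giving at least 50% protection of heart cells from peroxide-induced death in the single-dose screen, raw or plate-pattern-corrected value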;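 note: 0% = DMSO wells with peroxide and 100% = DMSO wells without peroxide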
PfGluPho inh = PfG6PD (Plasmodium falciparum) enzyme inhibition. inhibition, % at 20 µM. PfGluPho enzyme, NADPH resazurin-diaphorase fluorescence. 350,000 tested, 0.78% active;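 active = inhibition reaching at least a set limit at 20 µM in the primary screen, cut at about 59% in these data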;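 note: 0% = DMSO wells with substrate and 100% = DMSO wells lacking glucose-6-phosphate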
ALR H2O2 inh = blocks human ALR sulfhydryl oxidase activity; purified ALR, DTT oxidation, H2O2 HRP-luminol luminescence; P55789; 290,000 tested, 3.8% active; AID 485317; inhibition, % (test concentration not listed);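 active = mean replicate inhibition above about 79%, with every replicate also reaching it, limit read from the data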
Target sequence (P55789 whole entry, looked up): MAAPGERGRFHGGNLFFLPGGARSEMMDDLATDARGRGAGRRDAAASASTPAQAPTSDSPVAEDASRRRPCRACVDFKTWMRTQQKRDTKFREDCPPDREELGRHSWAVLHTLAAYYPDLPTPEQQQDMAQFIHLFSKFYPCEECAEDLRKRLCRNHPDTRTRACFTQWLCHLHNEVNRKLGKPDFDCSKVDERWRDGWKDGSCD
PHOSPHO1 block = blocks human PHOSPHO1 phosphatase activity; recombinant PHOSPHO1, absorbance phosphatase assay; inhibition, % at 13.3 µM; AID 1565; Q8TCT1; 290,000 tested, 1.1% active; in the data active = inhibition above about 60%
Target sequence (Q8TCT1 whole entry, looked up): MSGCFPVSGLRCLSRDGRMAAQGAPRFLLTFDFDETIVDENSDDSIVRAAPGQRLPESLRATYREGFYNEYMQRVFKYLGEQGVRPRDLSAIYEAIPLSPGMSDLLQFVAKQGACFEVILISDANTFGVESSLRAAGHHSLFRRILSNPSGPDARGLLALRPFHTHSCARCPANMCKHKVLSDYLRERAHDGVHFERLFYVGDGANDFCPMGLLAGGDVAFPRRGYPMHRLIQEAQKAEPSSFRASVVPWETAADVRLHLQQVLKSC
M18AAP inhibitor = PfM18AAP enzyme inhibition; recombinant PfM18AAP, H-Glu-NHMec fluorogenic cleavage; 290,000 tested, 1.2% active; inhibition, % at 7.35 µM;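 active = inhibition above the campaign mean inhibition over all tested compounds plus 3 SD, cut at about 28% in these data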;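 note: 0% = plate median of test compound wells and 100% = 2 mM ZnCl2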
The depositor's hits bear a star; . = no result given. This is a sample that favours compounds with a hit; in the whole collection about 5.6% have one here.

SMILES	Cardio protect	PfGluPho inh	ALR H2O2 inh	PHOSPHO1 block	M18AAP inhibitor
O=C(O)c1cnc(-c2ccccc2)nc1Sc1ccc(Cl)cc1	-8.6	-31.9	.	58.0	-5.1
Cc1nc2ccccc2c(=O)n1/N=C/c1cc(Br)ccc1O	54.0*	7.9	5.5	28.3	5.7
O=C1c2ccccc2C(Nc2ccccc2)N1Cc1ccc2c(c1)OCO2 (configuration not stated)	1.4	-2.0	7.1	46.4	1.1
CC(CCC(C)C(C)(C)C)[C@@H]1CC[C@H]2C3C[C@H](OS(O)(=S)=S)[C@H]4C[C@H](OS(O)(=S)=S)[C@@H](OS(O)(=S)=S)C[C@]4(C)[C@H]3CC[C@]12C (some centres not stated) (tested in a mixture with another compound)	-25.9	-53.5	98.1*	.	.
Cc1ccc2[nH]c(CSc3ccccc3)cc(=O)c2c1	-7.5	22.1	.	29.9	1.4
CC1=NC(=O)C(N=Nc2cccc(O)c2)N1c1ccccc1 (configuration not stated)	5.0	5.5	4.9	95.0*	8.9
Cc1cccc(C(=O)OCC(=O)N2CCN(C(=O)c3ccco3)CC2)c1O	-1.3	-3.5	8.2	.	.
Cc1csc2nc(O)c(C(=O)NC3CCCCC3C)c(=O)n12 (configuration not stated)	5.2	-7.5	2.6	.	.
CCOc1ccc(S(=O)(=O)NCC(=O)NC2CCCCC2)cc1	-0.4	1.8	91.1*	.	.
COc1ccccc1S(=O)Cc1ccc(C(=O)NC2CCCC2)o1 (configuration not stated)	1.8	8.5	94.3*	35.9	-8.8
O=C1N/C(=N/O)S/C1=C/c1cccc([N+](=O)[O-])c1	1.3	-16.5	8.3	-11.2	3.1
CC(C)(C)c1ccc(/C=N/Nc2ccc(C(=O)O)cc2)cc1	4.4	4.7	.	-35.4	-6.3
COc1ccccc1C(=O)NCC(c1cccs1)N1CCc2ccccc21 (configuration not stated)	0.6	10.0	27.7	.	.
O=C(COC(=O)c1ccc(Br)c(S(=O)(=O)N2CCOCC2)c1)NCCc1ccccc1	2.7	0.2	.	.	.
O=c1ccn([C@@H]2O[C@H](CNCc3cccn3-c3nccs3)[C@@H](O)[C@H]2O)c(=O)[nH]1	2.3	.	.	.	.
O=C(CCc1ccc(O)cc1)N/N=C/c1coc2ccccc2c1=O	1.5	-11.2	78.9*	-12.2	15.4
Cc1ccc2[nH]c(C)c(CCNC(=O)c3c(N)no[n+]3[O-])c2c1	-4.5	-5.8	98.7*	-9.7	3.3
CCOC(=O)[C@H]1[C@H]2COc3ccc(OC)cc3[C@@H]2N2C(=O)[C@H](C)NC(=O)[C@@]12C	2.8	-1.6	-2.9	.	.
CC(C)C(=O)N1CCCC1(C)C(=O)Nc1ccc(F)cc1 (configuration not stated)	3.8	.	.	.	.
CC(=O)Nc1ccc(S(=O)(=O)N2CCN=C2SCc2ccc([N+](=O)[O-])cc2)cc1	-10.1	-7.7	98.9*	38.3	1.6
O=C(c1cc2ccccc2o1)N1CCN(S(=O)(=O)c2ccc(F)c(F)c2F)CC1	-8.1	-2.2	0.5	.	.
COc1ccc(N2CCN(C(=O)Cc3cccs3)CC2)cc1	14.8	-1.3	96.8*	-1.3	-13.1
O=C(O)c1cc2cc(Oc3ccccc3)ccc2[nH]1	1.1	-19.4	4.1	30.5	2.1
CCc1ccc(N(CC)C(=O)c2cn(C)c(=O)c3ccccc23)cc1	-0.5	7.4	-29.3	27.0	0.7
O=C(CN1CCN(c2ccccc2)CC1)Nc1ccccc1Cl	-0.6	-8.3	97.8*	22.6	-8.2
SMILES	Cardio protect	PfGluPho inh	ALR H2O2 inh	PHOSPHO1 block	M18AAP inhibitor
CC(OC(=O)C1CC1C)C(=O)Nc1ccc(Cl)cn1 (configuration not stated)	-2.0	6.5	.	.	.
Cc1ccc(NC(=O)c2ccccc2)s1	-17.2	12.6	95.5*	20.9	-9.2
Cc1cc(C(=O)NNC(=O)CCN2CCN(c3ccccc3)CC2)c2ccccc2n1	3.5	-13.4	98.2*	-7.1	1.8
CCN(CCO)c1ccc(N=Nc2cc(C)[nH]n2)cc1	-25.8	-2.5	84.1*	36.2	4.9
CC(=O)Nc1ccc(S(=O)(=O)N2CCC(C(=O)NCCC(=O)NCc3ccccc3)CC2)cc1	-0.3	8.6	-15.5	26.1	-4.5
Cc1c(Br)cnn1C(C)C(=O)N1CCN(c2ccc(F)cc2)CC1 (configuration not stated)	2.0	-1.2	94.0*	.	.
O=C(NNC(=S)NC(=O)c1ccccc1Cl)c1cccc([N+](=O)[O-])c1	21.6	-6.1	96.7*	14.1	11.7
CCOC(=O)c1nn(-c2ccc3c(c2)OCO3)cc1O	-10.8	-25.7	94.4*	.	-10.1
CNc1nn(-c2cccc(Cl)c2)nc1N	-11.5	-3.4	98.7*	-20.5	-14.9
CCOC(=O)Cc1nn2c(=O)cc(C)nc2s1	-4.8	1.9	93.2*	2.1	-7.6
Cc1cccc(N2CCN(C(=O)c3ccncc3)CC2C)c1 (configuration not stated)	9.6	6.5	98.3*	-16.3	-0.1
N#CC1=C(N)Oc2cc(N)ccc2C1C1CC=CCC1 (configuration not stated)	2.6	-9.1	92.6*	16.3	-3.1
Cc1cccc(OCC(=O)Nc2nnc(-c3ccco3)s2)c1	5.8	-19.1	15.2	8.0	-6.1
CCOc1ccc(/C=N/Nc2ccccn2)cc1OC	-9.4	-0.9	86.5*	8.2	-0.4
CC1CCc2nc(NC(=O)CSc3nc4ccccc4o3)sc2C1 (configuration not stated)	-30.1	-0.7	98.8*	-3.4	11.6
CC(=O)Nc1ccc2c(c1)nc1n2CCSC1	0.4	4.8	99.3*	3.9	-7.1
CC(Sc1ccc(Cl)cc1)C(=O)NNC(=O)c1ccccc1O (configuration not stated)	31.7	-77.1	14.0	0.4	11.2
O=C(O)c1cccc2c1C(=O)c1ccc(-c3ccc(F)cc3OCc3ccccc3)cc1S2(=O)=O	5.6	-34.1	98.3*	.	.
Nc1ccccc1Nc1cc(-c2ccccc2)nn1-c1cccc(Cl)c1	-2.0	32.8	-3.9	-1.3	4.3
C=CCn1c(C(CCCC)CC(O)COCC(C)C)n[nH]c1=S (configuration not stated)	9.4	29.2	13.9	3.5	9.6
O=C(CSc1nc(O)c(-c2ccccc2)c(=O)[nH]1)N1CCOCC1	2.8	-22.8	24.8	8.0	-2.6
Nc1cc(=O)nc(SCC(=O)Nc2cccc3ccccc23)n1CCc1ccccc1	2.8	8.4	98.3*	20.1	-2.1
CCOC(=O)c1nnc(-c2ccccc2)nc1Sc1ccccc1Cl	-20.2	20.3	97.3*	-8.6	-8.1
Cc1ccc(-n2c(Cl)c(Cl)nc(Cl)c2=O)cc1	-32.1	26.4	97.5*	-5.0	-106.3
CC(Sc1ccc2c(c1)OCCO2)C(=O)Nc1ccc(N2CCOCC2)cc1 (configuration not stated)	5.4	22.5	99.0*	57.8	7.8
COc1ccc(OC)c(NC(=O)CSc2nc(O)cc(=O)n2CC(C)C)c1	5.4	-15.1	-5.5	.	.
CCOc1cc(C=NN=C2c3ccccc3-c3ccccc32)ccc1O	4.8	32.6	.	.	.
O=C(NC1CC1)c1ccc2snnc2c1	5.2	-4.4	.	-9.0	-0.8
